Screening results deposited in PubChem BioAssay by National Center for Advancing Translational Sciences (NCATS).
KAT2A inh: blocks human GCN5L2 histone acetyltransferase; Q92830; GCN5L2 HAT assay, ThioGlo1 CoA-SH fluorescence; Potency, µM (highest dose often 58.9 µM), actives largely listed as inhibitors; 390,000 tested, 0.21% active; AID 504327
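Enzyme at 20nM final was mixed with library compounds for 15 min at room temperature. Peptide H3(1-25) at 75uM, acetyl-CoA at 70uM and ThioGlo1 at 50uM were then added. Plates were read immediately and after 20 min (Ex340nm/Em540nm).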
Pol kappa inh-1: DNA polymerase kappa (human) inhibition; Q9UBT6; purified Pol kappa, fluorescent DNA synthesis assay, 10 min; Potency, µM (highest dose often 107 µM), most hits filed as inhibitors; 400,000 tested, 0.53% active
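10 nM Pol kappa was preincubated with compounds for 15 min at room temperature. Reaction started with 50 nM (final) substrate. Fluorescence read kinetically at 0 and 10 min.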
Pol eta inh-1: DNA polymerase eta (human) inhibition; Q9Y253; 390,000 tested, 1.2% active; recombinant Pol eta, fluorescent DNA replication assay; Potency, µM (titrated, usually from 114 µM), hits mostly inhibitors; AID 588591
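Pol eta at 10 nM preincubated with compounds 15 min at room temperature; reaction started with fluorescent substrate (50 nM final) and read kinetically at 0 and 10 min.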
GLS inh: blocks human kidney-isoform glutaminase activity | O94925 | GLS enzymatic activity, qHTS titration | Potency, µM (highest dose often 45.5 µM), hits mostly inhibitors | 410,000 tested, 0.21% active | AID 624170
Target sequence (O94925 whole entry, looked up, canonical isoform): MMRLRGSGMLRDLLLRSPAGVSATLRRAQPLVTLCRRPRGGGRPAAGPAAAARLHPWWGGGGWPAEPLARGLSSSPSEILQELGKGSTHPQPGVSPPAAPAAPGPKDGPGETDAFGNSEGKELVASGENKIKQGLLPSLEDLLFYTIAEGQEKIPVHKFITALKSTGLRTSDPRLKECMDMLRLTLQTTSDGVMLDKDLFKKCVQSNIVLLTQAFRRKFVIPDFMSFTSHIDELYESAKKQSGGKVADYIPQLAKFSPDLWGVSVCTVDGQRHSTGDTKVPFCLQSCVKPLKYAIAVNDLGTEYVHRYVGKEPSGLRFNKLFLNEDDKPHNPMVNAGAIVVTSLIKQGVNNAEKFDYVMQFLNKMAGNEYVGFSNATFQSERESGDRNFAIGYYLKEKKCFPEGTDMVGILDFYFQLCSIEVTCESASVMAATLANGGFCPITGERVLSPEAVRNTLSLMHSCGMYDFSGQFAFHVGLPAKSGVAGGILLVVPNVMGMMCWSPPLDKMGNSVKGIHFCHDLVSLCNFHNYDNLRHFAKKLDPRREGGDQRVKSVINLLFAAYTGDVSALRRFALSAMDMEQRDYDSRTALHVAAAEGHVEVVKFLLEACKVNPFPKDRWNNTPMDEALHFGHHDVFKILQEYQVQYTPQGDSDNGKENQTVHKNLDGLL
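Human kidney-isoform GLS in 45 mM KH2PO4 pH 8.2, 0.02% Tween-20, with compound, started with 1mM L-Glutamine (added stock). Glutamate oxidase/HRP/Amplex red coupled fluorescence read at start and after 30 min at RT.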
POLI inh: DNA polymerase iota (human) inhibition; 390,000 tested, 1% active; Pol iota fluorescent replication assay, 10 min; Potency, µM (highest dose often 115 µM), usual class: inhibitors; AID 588590; Q9UNA4
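Pol iota at 10 nM preincubated 15 min with compounds at room temperature; reaction started with fluorescent substrate, 50 nM final. Fluorescence read kinetically at 0 and 10 min; buffer-only wells as negative control.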
Pol beta inh: blocks human DNA polymerase beta activity; P06746; Pol beta primer extension/strand displacement, fluorescence kinetic; Potency, µM (series often up to 114 µM), actives largely listed as inhibitors; 340,000 tested, 1.3% active; AID 485314
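Homogeneous kinetic assay of primer extension and strand displacement by 10 nM Pol beta, preincubated 15 min at room temperature with compound before 50 nM substrate (final) was added. Read at 0 and 10 min; four-parameter Hill fit.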
Pol kappa inh-2: confirmation of human DNA polymerase kappa inhibitors | shares compounds with Pol eta inh-1 | Potency, µM, actives largely listed as inhibitors | 920 tested, 76% active | purified Pol-kappa, fluorescent strand-displacement substrate | AID 720501
Pol eta inh-2: Pol eta (human) inhibition, cherry-pick confirmation; Pol eta primer extension, TAMRA/BHQ fluorescence, 10 min; 2,600 tested, 64% active; Potency, µM, hits mostly inhibitors; shares compounds with Pol eta inh-1
Numbers stand for hits; . = inactive; ? = inconclusive; / = not tested or not shown; [ ] = another dose, or the depositor's remark. Most compounds without a hit are left out; they make up all but 2.4% or so of the library. Calls follow the shape of the dose curve; as a rule, active = well fitted inhibition curve with a large enough effect; inconclusive = small, poorly fitted or top-dose-only effect, or another doubt; inactive = no such curve, though single readings can be large or run the other way.

SMILES	KAT2A inh	Pol kappa inh-1	Pol eta inh-1	GLS inh	POLI inh	Pol beta inh	Pol eta inh-2	others
Cc1nnc(SCC2=C(C(=O)O)N3C(=O)C(NC(=O)c4cccc(F)c4F)C3SC2)s1 (stereo not given)	.	?	31.6µM	.	15.8µM	.	26.9
Cc1cc(-c2n[nH]c(=S)n2/N=C/C=C/c2ccco2)n[nH]1	.	89µM	45µM	?	18µM	40µM	?
CC[C@H](NC(=O)[C@H](CCCN=C(N)N)NC(=O)[C@H](Cc1c[nH]c2ccccc12)NC(=O)[C@@H](N)CS)C(=O)N[C@@H](CCCN=C(N)N)C(=O)N[C@@H](Cc1ccc(O)cc1)C(N)=O	?	.	/	/	/	/	/
CCOC(=O)c1c(C)[nH]c(C)c1S(=O)(=O)N1CCC(C(=O)NCc2ccccc2Cl)CC1	.	.	.	.	.	.	/
COc1ccc(OCC(=O)N/N=C/c2cccn2-c2cccc(C(=O)O)c2)cc1	.	79µM	5µM	.	10µM	/	30	Pol kappa inh-2=21
CN(C)S(=O)(=O)c1cccc(NC(=O)COC(=O)/C=C/c2ccco2)c1	.	.	?	.	.	32µM	?
COCCn1c(=O)c(C)nc2cnc(N3CCNCC3)nc21	?	.	/	/	/	/	/
COC(=O)CNC(=O)c1ccc(NS(=O)(=O)c2cc([N+](=O)[O-])ccc2Cl)cc1	.	.	31.6µM	.	?	?	75.7
CCn1cc(C(=O)N2CCN(c3ccccc3F)CC2)c(=O)c2cc(S(=O)(=O)N(C)C3CCCCC3)ccc21	.	.	.	.	.	.	/
Cc1cc(C)n(CC(=O)NC2C(=O)N3C(C(=O)O)=C(CSc4nnc(C)s4)CSC23)n1 (stereo not given)	.	.	22.4µM	.	.	?	?
O=C(Nc1ccc(OC(F)F)cc1)c1nc(SCc2ccccc2F)ncc1Cl	/	.	/	/	.	/	/
COc1ccc(-c2n[nH]c3c2cnc2cc(OC)c(OC)cc23)cc1	.	.	.	.	.	.	/
CSc1ccc(/C=C2\C(=N)N3N=C(CC(=O)N4CCCCC4)SC3=NC2=O)cc1	.	89µM	45µM	.	?	?	/	Pol kappa inh-2=67
Cc1nnc(NS(=O)(=O)c2ccc(N=Nc3ccc(N)nc3N)cc2)s1	/	79µM	20µM	.	16µM	/	48
O=C1C2C=CC=CC2=NC(=S)N1CCN1CCC(=C(c2ccc(F)cc2)c2ccc(F)cc2)CC1 (stereo not given)	.	?	.	/	.	.	/
O=C(O)c1cc(NS(=O)(=O)c2ccc(NCc3ccccc3)c([N+](=O)[O-])c2)cc(C(=O)O)c1	.	.	16µM	.	.	.	/	Pol kappa inh-2=?
CCCc1cc(=O)[nH]c(SCC(=O)Nc2sccc2C#N)n1	.	?	?	.	18µM	/	?
N#Cc1cc(C(=O)c2ccccc2O)cn(-c2nccs2)c1=O	.	.	16µM	.	.	20µM	67
O=C1NC(=Nc2ccccc2Cl)S/C1=C\c1cccc([N+](=O)[O-])c1O	.	.	?	.	?	?	?	Pol kappa inh-2=17
O=C1/C(=C/c2ccncc2)CCC/C1=C\c1ccncc1	.	.	44.7µM	.	10µM	.	?
Cc1[nH]c(=O)nc(SCc2ccc(Cl)c(Cl)c2)c1C#N	.	.	.	.	.	.	/
Cc1ccc(/C=C2\C(=N)N3N=C(CC(=O)N4CCCCC4)SC3=NC2=O)cc1	.	?	?	.	?	.	19
Cc1cccc(CSCc2ccc(C(=O)O)o2)c1	.	.	.	.	.	.	/
O=C1c2ccccc2NC(c2ccc(OCc3ccccc3)c(OCc3ccccc3)c2)N1Cc1ccco1 (stereo not given)	/	.	/	/	.	/	/
Cc1cccc(C)c1NC(=O)Cn1cc(S(=O)(=O)Cc2ccc(F)cc2)c2ccccc21	?	?	?	?	?	28µM	?	Pol kappa inh-2=?
SMILES	KAT2A inh	Pol kappa inh-1	Pol eta inh-1	GLS inh	POLI inh	Pol beta inh	Pol eta inh-2	others
NC1(c2ccc(-c3nc4ccn5c(=O)[nH]nc5c4cc3-c3ccccc3)cc2)CCC1	/	.	/	.	.	/	/
O=C(COc1ccccc1)N/N=C/c1sc(=O)n(Cc2cccc(C(=O)O)c2)c1Cl	.	.	22µM	.	?	.	34
CCOC(=O)C1=C(COC(=O)c2ccc([N+](=O)[O-])s2)NC(=O)NC1C (stereo not given)	.	?	39.8µM	.	50.1µM	/	?
COc1ccc(NC(=O)COc2ccc(/C=C/c3cc[n+](C)cc3)cc2OC)cc1	.	.	.	.	?	?	/
Cc1c(Cl)cnc(NC(=O)COC(=O)[C@H](C)NC(=O)c2ccccc2)c1Cl	.	.	50µM	.	?	/	?	Pol kappa inh-2=?
N[C@H](C(=O)N[C@@H]1C(=O)N2C(C(=O)O)=C(Cl)CS[C@@H]12)c1ccccc1	.	.[12 µM]	/	/	/	/	/
COC(=O)c1ccc(CSc2ccc3nnc(-c4ccc(F)cc4)n3n2)o1	.	.	.	.	.	.	/
C=CCOc1ccc(Br)cc1/C=C1/SC(=Nc2ccc(C(=O)O)cc2)NC1=O	.	.	20µM	.	?	?	85
C=CCn1c(SCC(=O)c2ccc(O)c(O)c2)nnc1-c1cccc(C)c1	.	45µM	16µM	.	79µM	/	?
Cc1nnc(SCC2=C(C(=O)O)N3C(=O)C(NC(=O)Cn4ncc(Cl)c4C)C3SC2)s1 (stereo not given)	.	?	17.8µM	?	?	31.6µM	26.9
CCOc1cc(CNCc2ccccc2)ccc1OCc1ccc(Cl)cc1	?	.	.	.	.	.	/
CCC1=C(c2ccc(C)cc2)S(=O)(=O)N=C1N1CCC(C(=O)Nc2ccccc2C(=O)OC)CC1	.	.	/	.	.	.	/
CC1CN(S(=O)(=O)c2cccc(C(=O)OCc3cc(=O)oc4cc(O)ccc34)c2)CC(C)O1 (stereo not given)	.	?	?	.	?	?	75.7
CCCN1Cc2cccc(C(=O)Nc3ccc4c(c3)OCO4)c2C1=O	.	.	.	.	.	.	/
Cc1oc(C(=O)O)cc1CSCc1cc(C(=O)O)c(C)o1	.	?	3.16µM	?	?	22.4µM	26.9
COc1ccc(NC(=O)COc2ccc(S(=O)(=O)NC3CCCCC3)cc2)cc1OC	.	.	.	.	.	.	/
CC(C)(C)c1cc[n+](C2=C([O-])c3ccccc3C(=O)/C2=N\S(=O)(=O)c2cccs2)cc1	.	.	.	.	?	.	/
COc1cc(/C=C2/SC(=S)N(CC(=O)O)C2=O)ccc1OC(=O)c1cccs1	.	.	?	.	?	.	/
COc1ccc(NC(=O)CN2C(=O)NC3(CCCC3)C2=O)cc1OC	.	.	.	.	?	.	?
CCCCn1c(NC(=O)c2ccco2)c(S(=O)(=O)c2ccc(C)cc2)c2nc3ccccc3nc21	.	.	.	.	.	?	/
CNc1ccc(/C=C2\C=Cc3ccccc32)cc1OC	/	.	/	/	.	/	/
O=C(/C=C/c1ccco1)c1cccc([N+](=O)[O-])c1	/	?	20µM	.	50µM	/	?
